Measured values: publication PMC11006913
Changes are numbered by the printed parent chain.

Assays:
Test in all cases: PBM; 200 nM protein, PBS
Details in all cases: dsDNA, one strand shown
PAX4 [1] = target: T1, PAX4 (Homo sapiens, UniProt O43316 9-242, R200K)
T1 sequence: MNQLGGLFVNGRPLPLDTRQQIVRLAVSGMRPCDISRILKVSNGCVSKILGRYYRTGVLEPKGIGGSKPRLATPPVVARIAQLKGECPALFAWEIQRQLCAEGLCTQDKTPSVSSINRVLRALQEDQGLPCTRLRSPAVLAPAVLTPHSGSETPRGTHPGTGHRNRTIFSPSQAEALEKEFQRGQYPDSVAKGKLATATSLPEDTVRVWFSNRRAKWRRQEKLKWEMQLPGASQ

PAX4 [2] = target: T2, PAX4 (Homo sapiens, UniProt O43316 9-242)
T2 sequence: T1 sequence with K192R

PAX4 [3] = target: T3, PAX4 (Homo sapiens, UniProt O43316 9-242, R200Q)
T3 sequence: T1 sequence with K192Q

PAX4 [4] = target: T4, PAX4 (Homo sapiens, UniProt O43316 9-242, F177V)
T4 sequence: T1 sequence with F169V, K192R

HOXD13 [5] = target: HOXD13 (Homo sapiens, UniProt P35453 263-343, T313R)
Chain of HOXD13 (Homo sapiens, UniProt P35453 263-343, T313R) (P35453 263-343 T313R): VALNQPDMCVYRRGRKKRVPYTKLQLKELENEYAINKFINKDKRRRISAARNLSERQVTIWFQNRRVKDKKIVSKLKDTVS

HOXD13 [6] = target: HOXD13 (Homo sapiens, UniProt P35453 263-343)
Chain of HOXD13 (Homo sapiens, UniProt P35453 263-343) (P35453 263-343): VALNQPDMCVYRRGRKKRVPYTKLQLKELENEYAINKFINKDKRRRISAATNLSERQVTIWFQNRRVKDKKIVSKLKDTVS

PAX4 [7] = target: T5, PAX4 (Homo sapiens, UniProt O43316 9-242, F177Y)
T5 sequence: T1 sequence with F169Y, K192R

HOXD13 [8] = target: HOXD13 (Homo sapiens, UniProt P35453 263-343, T313A)
Chain of HOXD13 (Homo sapiens, UniProt P35453 263-343, T313A) (P35453 263-343 T313A): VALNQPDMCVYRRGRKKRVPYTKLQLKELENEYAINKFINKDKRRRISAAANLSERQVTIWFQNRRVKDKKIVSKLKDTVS

PAX4 [9] = target: T6, PAX4 (Homo sapiens, UniProt O43316 9-242, R227W)
T6 sequence: T1 sequence with K192R, R219W

PROP1 [10] = target: PROP1 (Homo sapiens, UniProt O75360 56-141)
Chain of PROP1 (Homo sapiens, UniProt O75360 56-141) (O75360 56-141): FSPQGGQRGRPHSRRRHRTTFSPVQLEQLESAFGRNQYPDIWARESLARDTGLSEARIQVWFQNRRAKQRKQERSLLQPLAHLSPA

PROP1 [11] = target: PROP1 (Homo sapiens, UniProt O75360 56-141, R99H)
Chain of PROP1 (Homo sapiens, UniProt O75360 56-141, R99H) (O75360 56-141 R99H): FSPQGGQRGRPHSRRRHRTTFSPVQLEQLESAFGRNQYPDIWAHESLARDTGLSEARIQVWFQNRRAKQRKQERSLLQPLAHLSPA

PROP1 [12] = target: PROP1 (Homo sapiens, UniProt O75360 56-141, F88S)
Chain of PROP1 (Homo sapiens, UniProt O75360 56-141, F88S) (O75360 56-141 F88S): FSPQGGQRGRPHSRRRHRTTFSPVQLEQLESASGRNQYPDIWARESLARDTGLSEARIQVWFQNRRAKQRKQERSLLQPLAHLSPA

Sequence | binding signal (PAX4 [1]) | binding signal (PAX4 [2]) | binding signal (PAX4 [3]) | binding signal (PAX4 [4]) | binding signal (HOXD13 [5]) | binding signal (HOXD13 [6]) | binding signal (PAX4 [7]) | binding signal (HOXD13 [8]) | binding signal (PAX4 [9]) | binding signal (PROP1 [10]) | binding signal (PROP1 [11]) | binding signal (PROP1 [12])
GTGTAATA | 10.9 upbm affinity estimate (log intensity, higher = more binding, comparable within an allelic series) | 11.1 upbm affinity estimate (log intensity, higher = more binding, comparable within an allelic series) | 10.8 upbm affinity estimate (log intensity, higher = more binding, comparable within an allelic series) | 10.4 upbm affinity estimate (log intensity, higher = more binding, comparable within an allelic series) | – | – | – | – | – | – | – | –
CCTCCCCC | 9.47 upbm affinity estimate (log intensity, higher = more binding, comparable within an allelic series) | 9.49 upbm affinity estimate (log intensity, higher = more binding, comparable within an allelic series) | 9.57 upbm affinity estimate (log intensity, higher = more binding, comparable within an allelic series) | 9.21 upbm affinity estimate (log intensity, higher = more binding, comparable within an allelic series) | 9.14 upbm affinity estimate (log intensity, higher = more binding, comparable within an allelic series) | 9.51 upbm affinity estimate (log intensity, higher = more binding, comparable within an allelic series) | 9.2 upbm affinity estimate (log intensity, higher = more binding, comparable within an allelic series) | 9.46 upbm affinity estimate (log intensity, higher = more binding, comparable within an allelic series) | 9.23 upbm affinity estimate (log intensity, higher = more binding, comparable within an allelic series) | – | – | –
TAAAGTAA | 10.7 upbm affinity estimate (log intensity, higher = more binding, comparable within an allelic series) | 10.9 upbm affinity estimate (log intensity, higher = more binding, comparable within an allelic series) | 10.8 upbm affinity estimate (log intensity, higher = more binding, comparable within an allelic series) | – | – | – | – | – | – | – | – | –
ATTAGGGA | 11.1 upbm affinity estimate (log intensity, higher = more binding, comparable within an allelic series) | 11.5 upbm affinity estimate (log intensity, higher = more binding, comparable within an allelic series) | 11.2 upbm affinity estimate (log intensity, higher = more binding, comparable within an allelic series) | 10.1 upbm affinity estimate (log intensity, higher = more binding, comparable within an allelic series) | – | – | 10.3 upbm affinity estimate (log intensity, higher = more binding, comparable within an allelic series) | – | 10.4 upbm affinity estimate (log intensity, higher = more binding, comparable within an allelic series) | – | – | –
ACCGAGCC | 9.37 upbm affinity estimate (log intensity, higher = more binding, comparable within an allelic series) | 9.52 upbm affinity estimate (log intensity, higher = more binding, comparable within an allelic series) | 9.41 upbm affinity estimate (log intensity, higher = more binding, comparable within an allelic series) | 9.22 upbm affinity estimate (log intensity, higher = more binding, comparable within an allelic series) | – | – | 9.25 upbm affinity estimate (log intensity, higher = more binding, comparable within an allelic series) | – | 9.41 upbm affinity estimate (log intensity, higher = more binding, comparable within an allelic series) | 6.86 upbm affinity estimate (log intensity, higher = more binding, comparable within an allelic series) | 6.94 upbm affinity estimate (log intensity, higher = more binding, comparable within an allelic series) | 6.77 upbm affinity estimate (log intensity, higher = more binding, comparable within an allelic series)
GATATTAA | 11.2 upbm affinity estimate (log intensity, higher = more binding, comparable within an allelic series) | 11.5 upbm affinity estimate (log intensity, higher = more binding, comparable within an allelic series) | 11.2 upbm affinity estimate (log intensity, higher = more binding, comparable within an allelic series) | 10.3 upbm affinity estimate (log intensity, higher = more binding, comparable within an allelic series) | – | – | 10.5 upbm affinity estimate (log intensity, higher = more binding, comparable within an allelic series) | – | 10.6 upbm affinity estimate (log intensity, higher = more binding, comparable within an allelic series) | – | – | –
CTAATTCA | 11.7 upbm affinity estimate (log intensity, higher = more binding, comparable within an allelic series) | 12.2 upbm affinity estimate (log intensity, higher = more binding, comparable within an allelic series) | 11.6 upbm affinity estimate (log intensity, higher = more binding, comparable within an allelic series) | 10.5 upbm affinity estimate (log intensity, higher = more binding, comparable within an allelic series) | – | – | 11 upbm affinity estimate (log intensity, higher = more binding, comparable within an allelic series) | – | 11 upbm affinity estimate (log intensity, higher = more binding, comparable within an allelic series) | – | – | –
ATTTAGAG | 10.6 upbm affinity estimate (log intensity, higher = more binding, comparable within an allelic series) | 10.7 upbm affinity estimate (log intensity, higher = more binding, comparable within an allelic series) | 10.6 upbm affinity estimate (log intensity, higher = more binding, comparable within an allelic series) | 10.1 upbm affinity estimate (log intensity, higher = more binding, comparable within an allelic series) | – | – | 10.2 upbm affinity estimate (log intensity, higher = more binding, comparable within an allelic series) | – | 10.2 upbm affinity estimate (log intensity, higher = more binding, comparable within an allelic series) | – | – | –
